# Screens as filed in PubChem.
# Tau ThT inhib – qHTS for Inhibitors of Tau Fibril Formation, Thioflavin T Binding | Microtubule-associated protein tau (Homo sapiens), P10636 | recombinant tau K18 P301L, heparin-induced fibrillization, ThT fluorescence | Potency, µM (doses to about 57.4 µM), for the others: at the top dose activity, negative = inhibition, actives largely listed as inhibitors | 270,000 compounds, 2.1% hits | AID 1460, 2008; further: nearly all actives have a fitted effect of over 55% in size
# Target sequence (P10636 561-689 P618L limits assumed): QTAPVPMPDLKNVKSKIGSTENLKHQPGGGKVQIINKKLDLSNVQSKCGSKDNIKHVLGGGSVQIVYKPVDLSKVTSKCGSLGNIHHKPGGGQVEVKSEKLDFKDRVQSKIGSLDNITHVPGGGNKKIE
#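 ThT emission at 510 nm, taken 1 hr after adding 30 uM dye, quantifies aggregates formed when 20 uM heparin acts on human tau K18 P301L for 6 hr at 37 C.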
# HPGD block – qHTS Assay for Inhibitors of HPGD (15-Hydroxyprostaglandin Dehydrogenase); purified HPGD, NADH fluorescence kinetic, PGE2 substrate; Potency, µM, without a hit: at the top dose activity change, negative = inhibition, usual class: inhibitors; 150,000 compounds, 4.3% hits; active means well fitted inhibition curve with a large enough effect, not every such curve was filed as active; inconclusive means small, poorly fitted or top-dose-only effect, or another doubt; inactive means no such curve, though single readings can be large or run the other way
#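 NADH formation kinetics: reaction with 30 uM PGE2 and 1 mM NAD+ (final), 20 nM enzyme, Tris-HCl pH 8 with Tween 20, after 15 min compound preincubation at room temperature. Fluorescence change, last versus first of five reads.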
# ALDH1A1 inh – qHTS Assay for Inhibitors of Aldehyde Dehydrogenase 1 (ALDH1A1) | Purified ALDH1A1, NADH fluorescence, propionaldehyde substrate | AID 1030, 2008 | Potency, µM (top dose mostly 75.3 µM), for inactives: top-dose activity, negative = inhibition, actives largely listed as inhibitors | 220,000 compounds, 7.3% hits; active means well fitted inhibition curve with a large enough effect, not every such curve was filed as active; inconclusive means small, poorly fitted or top-dose-only effect, or another doubt; inactive means no such curve, though single readings can be large or run the other way;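 further: plate controls were no enzyme wells and a reference inhibitor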
# Tau fluor cs – Counterscreen qHTS for Inhibitors of Tau Fibril Formation, Fluorescence Polarization | tau K18 P301L Alexa594 fluorescence, heparin fibrillization | 280,000 compounds, 0.93% hits | Potency, µM (top dose mostly 57.7 µM), for the others: at the highest dose activity change, negative = decrease; further: nearly all actives have a fitted effect of over 55% in size
#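 Human tau K18 P301L (15 uM unlabeled, 0.24 uM Alexa 594-labeled) in 100 mM sodium acetate pH 7 with 20 uM heparin, 6 hr at 37 C. ThT 30 uM added, 1 hr ambient; Alexa 594 FP and total fluorescence read at 555/632 nm.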
# Tau FP inhib – qHTS for Inhibitors of Tau Fibril Formation, Fluorescence Polarization; Microtubule-associated protein tau (Homo sapiens), P10636; K18 P301L tau heparin fibrillization, Alexa594 FP, 6 h; Potency, µM (doses to about 57.7 µM), for the others: top-dose activity, negative = inhibition, usual class: inhibitors; 280,000 compounds, 0.39% hits; AID 1468, 2008; further: nearly all actives have a fitted effect of over 55% in size
#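 Human tau K18 […] P301L fragment, 15 uM unlabeled plus 0.24 uM Alexa 594-labeled tau (final), with compound and 20 uM heparin in 100 mM sodium acetate pH 7; 6 hr at 37 C, then Alexa 594 FP read.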
# NPSR antagonist – qHTS Assay for Antagonists of the Neuropeptide S Receptor: cAMP Signal Transduction | Q6W5P4 | AID 1461, 2008 | CHO-NPSR cells, cAMP TR-FRET, antagonist mode | Potency, µM (doses to about 38.3 µM), for the others: at the top dose activity change, negative = inhibition, usual class: inhibitors | 220,000 compounds, 1% hits; further: nearly all actives have a fitted effect of over 50% in size
# Target sequence (Q6W5P4 whole entry, looked up): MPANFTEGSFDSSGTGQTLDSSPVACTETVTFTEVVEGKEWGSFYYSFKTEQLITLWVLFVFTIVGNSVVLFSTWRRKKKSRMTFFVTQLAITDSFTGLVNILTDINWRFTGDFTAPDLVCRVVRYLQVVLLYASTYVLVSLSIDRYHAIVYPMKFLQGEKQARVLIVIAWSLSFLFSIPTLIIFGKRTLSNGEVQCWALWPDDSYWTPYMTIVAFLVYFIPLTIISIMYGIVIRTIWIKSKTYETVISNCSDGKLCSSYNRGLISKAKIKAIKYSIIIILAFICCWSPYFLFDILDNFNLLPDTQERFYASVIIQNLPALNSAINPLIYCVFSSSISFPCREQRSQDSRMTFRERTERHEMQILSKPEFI
# Starred values were filed as active, the others as inactive; ? = inconclusive; . = no result shown; [ ] = another dose, or the depositor's remark. Only some compounds are listed: those with a hit (about 9.5% of all), similar ones and a draw of the others. Unless noted, the call rests on the fitted dose curve; in most records, active means well fitted curve in the direction sought with a large enough effect; inconclusive means small, poorly fitted or top-dose-only effect, or another doubt; inactive means no such curve, though single readings can be large; an effect the other way counts as inactive or inconclusive. Unless noted, on the % scale 0 is the no-effect control and ±100 the full control effect; potency means the concentration at half of the fitted maximal effect.
SMILES,Tau ThT inhib,HPGD block,ALDH1A1 inh,Tau fluor cs,Tau FP inhib,NPSR antagonist
Cc1ccc(CCN2CC(C(=O)NCc3ccco3)CC2=O)cc1 (stereo unspecified),-6%,-12%,28µM*,-7%,0%,-12%[46.1 µM]
CNc1cc(N2CCCCCC2)ccc1[N+](=O)[O-],?,?,10µM*,-10%,8%,-19%[46.1 µM]
COc1ccc(Cl)cc1NC(=O)CCC(=O)N1CCOc2ccccc21,10%,.,.,8%,?,.
CCOc1ccc(C2=NC(c3ccncc3)=Nc3ccc(C)cc3N2)cc1OCC,?,.,.,-15%,14%,.
O=C(NNc1ccccc1)C(=O)NNS(=O)(=O)c1ccc(CCCl)cc1,-13%,.,6.3µM*,-13%,-5%,-14%
CC(NC(=O)c1ccc(Br)cc1)c1ccccc1 (stereo unspecified),4%,-6%,11µM*,7%,1%,3%
Cc1cccc(SCc2noc(C(=O)NC(C)C)c2C(=O)O)c1,4%,-16%,-13%,3%,0%,-3%[46.1 µM]
Cc1cc(NC(=O)CSc2nncn2-c2ccccc2)no1,-10%,.,0%,-11%,-4%,13%
CCc1ccccc1NC(=O)C1CCN(C2=NS(=O)(=O)C(c3ccc(C)c(C)c3)=C2C)CC1,-5%,.,.,4%,-5%,.
CC(=O)NC1C(=O)N=C(SCC(=O)Nc2cccc(Cl)c2)NC1=O (stereo unspecified),-12%,.,28µM*,-5%,-11%,13%
COc1ccc(Cl)cc1-c1n[nH]c(=S)o1,-9%,?,?,-1%,6%,6.3µM*
Cc1[nH]c2ccccc2c1/C=C/c1cc[n+](C)cc1,?,-12%,?,-7%,3%,10µM*
C/C1=C2N=C(/C=C3N=C(/C(C)=C4\[N-]C(C)(C5N=C1C(C)(CCC(=O)NCC(C)OP(=O)([O-])O[C@H]1C(O)C(n6cnc7cc(C)c(C)cc76)O[C@@H]1CO)C5CC(N)=O)C(C)(CC(N)=O)C4CCC(N)=O)C(C)(CC(N)=O)C\3CCC(N)=O)C(C)(C)C/2CCC(N)=O.[CH2-]C1OC(n2cnc3c(N)ncnc32)C(O)C1O.[Co] (stereo partly specified),10µM*,-12%,-7%,?,13µM*,.
O=C(CSc1nnc(-c2ccc(Cl)cc2)n1-c1ccc(Cl)cc1)N/N=C/c1ccco1,?,-18%,?,-28%,6%,0%
C#CCn1cc(/C=N/NC(=O)COc2cccc3cccnc23)c2ccccc21,?,-21%,10µM*,-13%,7%,11%
Cc1cc(C)cc(NC(=O)CN2CCc3ccccc3C2)c1,-9%,3%,-3%,-3%,-1%,-5%[46.1 µM]
COCCCNC(=O)C1CCC(Cn2c(=O)c3sccc3n(C)c2=O)CC1 (stereo unspecified),-3%,.,.,4%,2%,.
Cc1ccc(-c2noc(C3CCCN(S(=O)(=O)c4ccc5ccccc5c4)C3)n2)o1 (stereo unspecified),-13%,20µM*,24µM*,-24%,?,-17%[46.1 µM]
COc1cc(/C=N/n2c(-c3ccccc3)n[nH]c2=S)cc(OC)c1OC,-8%,.,.,-8%,-8%,-2%
N#CCCN(Cc1cccnc1)C(=S)NCc1ccco1,?,.,18µM*,-9%,-9%,-3%
CCn1c(N)c(C(=O)NCCOC)sc1=S,-5%,?,25µM*,-1%,-5%,4%[46.1 µM]
Cn1c(=O)[nH]c(=O)c2c1nc(Sc1nc3ccccc3s1)n2Cc1ccccc1,-16%,-4%,16µM*,-3%,4%,-29%[46.1 µM]
N=c1sccn1CC(=O)Nc1cccc(S(N)(=O)=O)c1,3%,.,.,4%,-5%,-31%
CC(O)CNC(=O)C1CCN(Cc2ccc(OCc3ccccc3)cc2)CC1 (stereo unspecified),6%,-4%,20µM*,1%,-3%,-9%[46.1 µM]
CC(C)(C)[C@@H]1C=C(C(=O)N2CCN(Cc3ccc4c(c3)OCO4)CC2)O[C@H](OCc2ccc(CO)cc2)C1,-5%,.,-8%,-1%,10%,57%
CSc1ccccc1-c1n[nH]c(=S)o1,-4%,.,22µM*,-1%,-7%,4µM*
